The list is not random: actives were taken first. Their share in the collection is about 8%.
SW480 rerep: inducers of DNA re-replication in SW480 colon cancer cells; 340,000 tested, 1.8% active; Potency, µM (titrated, usually from 46.1 µM), without a hit: at the top dose re-replication activation, usual class: activators; SW480 DNA re-replication, Hoechst DNA content imaging, 48 h; note: % of control where 0% means no effect; nearly all actives have a fitted effect of over 55% in size
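Per well, 250 cells were exposed to pinned compound for 48 hr. Nuclear DNA was visualised with Hoechst (40 min, 37 C) and total object intensity recorded by fluorescence scanning.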
KB-V1 MDR tox: kills drug-selected multidrug resistant KB-V1 cells. KB-V1 MDR cells viability, CellTiter-Glo, 72 h. Potency, µM (series often up to 46.1 µM), actives largely listed as cytotoxic. 400,000 tested, 3.4% active; note: % is set by controls: 0 for no effect and ±100 for the full control effect; nearly all actives have a fitted effect of over 60% in size
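Following 72 h at 37 degrees C with compound, KB-V1 cell viability was read by CellTiter-Glo luminescence, medium being phenol-red-free DMEM plus 10% FBS; concentration-response parameters came from normalized, curve-fitted qHTS data.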
HT1080-NT tox: kills 2HG-producing HT-1080-NT fibrosarcoma cells; HT-1080-NT fibrosarcoma viability, CellTiter-Glo ATP luminescence, 48 h; Potency, µM (top dose mostly 46.1 µM), for inactives: top-dose activity, negative = less viability, actives largely listed as cytotoxic; 360,000 tested, 1.6% active; AID 686970;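 note: NT is the 2HG producing partner of a matched IDH1 knockdown line; 0% = DMSO-treated cells and -100% = media-only wells without cells; nearly all actives have a fitted effect of over 55% in size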
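Viability by CellTiter-Glo luminescence after 48 h compound exposure at 37C of HT-1080-NT cells (750/well, RPMI, 5% FBS). % activity scaled between DMSO wells and medium-only wells, then curve-fitted and categorized by curve class.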
MCF10A rerep: DNA re-replication induction in MCF 10a cells; MCF 10A DNA re-replication, Hoechst nuclear intensity, 48 h; Potency, µM (top dose mostly 46.1 µM), for the others: at the highest dose activity, positive = re-replication, most hits filed as activators; 350,000 tested, 2.9% active; AID 624296; note: % of control where 0% means no effect; nearly all actives have a fitted effect of over 50% in size
KB-3-1 tox: kills parental KB-3-1 adenocarcinoma cells. KB-3-1 viability, CellTiter-Glo ATP luminescence, 72 h. Potency, µM (top dose mostly 46.1 µM), most hits filed as cytotoxic. 400,000 tested, 1.4% active; note: % is set by controls: 0 for no effect and ±100 for the full control effect; nearly all actives have a fitted effect of over 60% in size
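Cytotoxicity measured as CellTiter-Glo luminescence after 72 h at 37 C. Compound titrations were pinned onto drug-naive KB-3-1 parental adenocarcinoma cells grown in DMEM with 10% FBS, and normalized data fitted to concentration-response curves.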
HT1080 IDH1KD tx: toxicity to HT-1080 IDH1 knockdown cells (counter line); Potency, µM (doses to about 46.1 µM), inactives show at the top dose activity, negative = toxicity, hits mostly cytotoxic; 360,000 tested, 2% active; AID 686971; HT-1080 IDH1 knockdown viability, ATP luminescence, 48 h;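 note: 0% = DMSO wells and -100% = cell-free medium wells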
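IDH1KD HT-1080 cells, 750/well, RPMI + 5% FBS; compound pinned after 2 h settling; 48 h, 37 °C; CellTiter-Glo luminescence; % activity normalised to DMSO and no-cell wells; curves fitted, classed by r2 and efficacy.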
Active calls of the source: *; i = inactive; ? = inconclusive; . = no result shown; [ ] = dose if it differs, or a comment. Calls come from the whole dose curve; as a rule, active = well fitted curve in the direction sought with a large enough effect; inconclusive = small, poorly fitted or top-dose-only effect, or another doubt; inactive = no such curve, though single readings can be large; an effect the other way counts as inactive or inconclusive. Potency is the fitted concentration of half-maximal effect.

SMILES | SW480 rerep | KB-V1 MDR tox | HT1080-NT tox | MCF10A rerep | KB-3-1 tox | HT1080 IDH1KD tx
Cc1nc(NC(=O)c2ccccc2)sc1Cc1ccc2c(c1)OCO2 | 26µM* | ? | ? | ? | ? | ?
Cc1ccc(C(=O)N/N=C\c2ccc(Br)o2)o1 | -1% | i | 14% | 2% | i | 19%
CNC(=S)N/N=C/c1c(C)nn(-c2ccccc2)c1Cl | ? | ? | ? | ? | i | 8.9µM*
CCCn1c(-c2ccc(OC)cc2)nc2ccccc21 | 27% | 18µM* | -17% | 24% | ? | ?
CCc1noc(C)c1C(=O)Nc1nc(-c2ccc(OC)c(OC)c2)cs1 | ? | 10µM* | -11% | 21% | i | -10%
CCN(CC)S(=O)(=O)c1ccc2c(c1)c(=O)c(C(=O)NCc1ccccc1Cl)cn2C | . | i | . | . | i | .
Oc1ccc(CNc2ccccc2)c2cccnc12 | ? | i | 5.8µM* | ? | ? | ?
CCOC(=O)c1c(C)[nH]c(C)c1S(=O)(=O)N1CCN(c2ccc(Cl)cc2)CC1 | . | i | . | . | i | .
CC(=O)c1cccc(NC(=O)Cn2c(=O)oc3cc(S(=O)(=O)NC4CCCC4)ccc32)c1 | . | i | . | . | i | .
O=C1C=CC(=O)N1CCNc1ncc(C(F)(F)F)cc1Cl | 8.2µM* | ? | ? | 5.8µM* | ? | 23µM*
COc1ccccc1Nc1nnc(SCC(=O)N2CCCC2)s1 | -4% | 13µM* | 4% | 2% | i | 2%
Oc1ccc(/C=C/c2nc(-c3ccccc3O)n(-c3ccccc3)n2)cc1 | ? | ? | ? | 16µM* | i | ?
Cc1cc(CC(=O)O)c(C)n1-c1ccc(Cl)cc1 | 4% | . | . | -2% | . | .
Cc1cc(C)cc(NC(c2cccc(Cl)c2)c2nnc(-c3ccccc3)o2)c1 (stereo not drawn) | . | i | . | . | i | .
Cc1nc(N2N=C3/C(=C/c4ccc(F)cc4)CCCC3C2c2ccc(F)cc2)sc1C(=O)N(C)C (stereo not drawn) | ? | 21µM* | 4% | 29% | ? | -1%
NC1=NC(=O)C(Cc2cc(Cl)ccc2Cl)S1 (stereo not drawn) | -2% | i | -7% | 5% | i | -10%
Fc1ccc2[nH]c(-c3cccs3)cc2c1 | . | i | . | . | i | .
COc1ccc(Cl)cc1NC(=O)CCS(=O)(=O)c1cccc2nonc12 | . | i | . | . | i | .
CC1CN(S(=O)(=O)c2ccc(C(=O)NCCCn3ccnc3)cc2)CC(C)O1 (stereo not drawn) | 5.8µM* | i | 2.1µM* | 3.7µM* | i | 1.8µM*
O=C(CN1C(=O)CCc2cc(S(=O)(=O)N3CCCCC3)ccc21)NCc1ccc(Cl)cc1 | . | i | . | . | i | .
Cc1ccc(-c2cc(C(=O)NCc3ccccn3)c3ccccc3n2)cc1 | 5%[9.22 µM] | i | -12% | ? | i | -21%
Cc1cc(S(=O)(=O)N2CCCCC2CCNC(=O)C(=O)NCC2CCCO2)ccc1F (stereo not drawn) | -2% | 2.6µM* | 1% | 1% | i | 8%
CCOc1ccc(NCc2cccn2-c2nnc(N3CCC(C(=O)NCCCN4CC(C)CC(C)C4)CC3)s2)cc1 (stereo not drawn) | ? | i | 21µM* | -2% | i | ?
CC(C)C[C@@H](CN1CCCC1CN1C(=S)NC[C@@H]1Cc1ccccc1)N1C[C@H](Cc2ccc(O)cc2)N(CCc2ccccc2)C1=S (stereo partly drawn) | . | ? | ? | . | ? | -1%
O=[N+]([O-])c1c(Nc2ccccc2O)ccc2nonc12 | 26% | i | -2% | ? | i | -10%
SMILES | SW480 rerep | KB-V1 MDR tox | HT1080-NT tox | MCF10A rerep | KB-3-1 tox | HT1080 IDH1KD tx
C[C@]12CCC(=O)CC1CCC1C2CC[C@@]2(C)C1CC[C@@]21CCO1 (stereo partly drawn) | 9% | ? | ? | ? | i | ?
CCOC(=O)c1ccccc1NC(=O)CSc1ccc(-c2sc(-c3ccccc3)nc2C)nn1 | . | i | . | . | i | .
CCCC[n+]1ccn(-c2nc3ccccc3nc2[N-]S(=O)(=O)c2ccc(Br)cc2)c1 | 18µM* | i | 25% | ? | i | 12%
O=P(O)(O)C(O)(Cc1cccnc1)P(=O)(O)O | -11% | . | . | -8% | . | .
Cc1ccc(C(=O)CSC2=C(C#N)C(c3ccco3)C3=C(CCCC3=O)N2)cc1 (stereo not drawn) | 5.8µM* | 8.2µM* | 5µM* | 8.2µM* | ? | 5.6µM*
Cc1ccc(-n2nc(C(=O)Nc3cccc(C#N)c3)c3c4ccccc4n(C)c3c2=O)cc1 | . | i | . | . | i | .
Clc1ccc(/C=C/c2ncc3ccccn23)cc1 | 23µM* | ? | -13% | 18µM* | i | -18%
CCCC(C(=O)NC1CCCC1)N(CC1CCCO1)C(=O)c1snc(C(N)=O)c1N (stereo not drawn) | -1% | 4.1µM* | -4% | 1% | i | -5%
Cc1ccc(S(=O)(=O)CC(=O)Nc2nc3c(C)cc(C)cc3s2)cc1 | . | i | . | . | i | .
O=[N+]([O-])c1cccc(S(=O)(=O)Nc2nc3ccccc3nc2Nc2cccc(S(=O)(=O)N3CCCCC3)c2)c1 | 9% | ? | ? | 8% | i | ?
CC(=O)c1cccc(NC(=O)Cn2nc(-c3ccc(Cl)cc3)ccc2=O)c1 | -52% | ? | 0% | 0.58µM* | i | 0%
COc1ccc(NC(=O)c2ccc(NC(=O)c3cccs3)cc2)cc1 | 12% | i | ? | 10% | i | ?
CC12c3ccccc3C(c3ccccc31)C1C(=O)N(c3cccnc3)C(=O)C12 (stereo not drawn) | -1% | 15µM* | 5% | 0% | i | 14%
Cc1c(NC(=O)c2cc(-c3ccccc3)nc3ccccc23)c(=O)n(-c2ccccc2)n1C | 7% | . | 1% | ? | . | 3%
CCN1CCC(O)(/C=C/c2ccc(C(C)C)cc2)C(C(=O)/C=C/c2ccc(C(C)C)cc2)C1 (stereo not drawn) | ? | ? | ? | 12µM* | ? | 21µM*

Screening data deposited in PubChem by National Center for Advancing Translational Sciences (NCATS).
